This is a sample that favours compounds with a hit; in the whole collection about 19% have one here.
HT1080 IDH1KD tx = kills HT-1080 cells with IDH1 knockdown; HT-1080 IDH1 knockdown viability, ATP luminescence, 48 h; Potency, µM (series often up to 46.1 µM), for inactives: top-dose activity, negative = toxicity, usual class: cytotoxic; 360,000 tested, 2% active;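 also: potency is read from the fitted curve at half-maximal effect; 0% = DMSO wells and -100% = cell-free medium wells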
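CellTiter-Glo luminescence after 48 h compound exposure at 37 degrees C of IDH1-knockdown HT-1080 cells in 5% FBS RPMI. %Activity scaled between DMSO wells and cell-free media wells, with curves fitted and assigned curve classes.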
HT1080NT lethal = kills 2HG-producing HT-1080-NT fibrosarcoma cells. Potency, µM (highest dose often 46.1 µM), for inactives: at the top dose activity, negative = less viability, usual class: cytotoxic. 360,000 tested, 1.6% active. HT-1080-NT fibrosarcoma viability, CellTiter-Glo ATP luminescence, 48 h;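 also: NT is the 2HG producing partner of a matched IDH1 knockdown line; potency is read from the fitted curve at half-maximal effect; 0% = DMSO-treated cells and -100% = media-only wells without cells; nearly all actives have a fitted effect of over 55% in size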
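HT-1080-NT fibrosarcoma cells (2HG-overproducing), 750 cells/well in RPMI with 5% FBS, dosed after 2 h and incubated 48 h at 37C. CellTiter-Glo luminescence normalized to DMSO and no-cell wells; concentration-response curves fitted and classed.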
IL-1B inflam inh = inflammasome signaling inhibition, IL-1 beta readout | THP-1 LPS/ATP IL-1B secretion, AlphaLISA, 16 h; stronger effect = lower value | activity change, % at 57.5 µM | 360,000 tested, 4.7% active | AID 743279; in the data active = activity change below about -50%; inconclusive = mostly about -30% to -49%
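THP-1 cells pretreated 1 hr with compounds (up to 57.5 uM final), then stimulated with LPS (250 ng/mL final) plus ATP (1.25 mM final); secreted IL-1B measured by AlphaLISA after 16 hr, decreased signal indicating inhibition.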
DT40 TDP1 no CPT = qHTS for Inhibitors of human tyrosyl-DNA phosphodiesterase 1 (TDP1): qHTS in cells in absence of CPT; DT40 Tdp1-/- hTDP1 cells, no CPT, ATP luminescence, 48 h; Potency, µM (highest dose often 46.2 µM), inactives show top-dose activity change, negative = growth inhibition, most hits filed as inhibitors; 420,000 tested, 15% active; also: potency is read from the fitted curve at half-maximal effect; nearly all actives have a fitted effect of over 55% in size
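Luminescent ATP content (CellTiter-Glo) served as the growth readout. Knockout chicken DT40 cells expressing human TDP1 were exposed to compounds without camptothecin for a minimum 48 hr at 37 °C.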
TDP1 cell CPT = growth inhibition of DT40 Tdp1-/-;hTDP1 cells with camptothecin (screen for TDP1 inhibitors); chicken DT40 Tdp1-/-;hTDP1 cells + 20 nM CPT, ATP luminescence, 48 h; AID 686979; Potency, µM (doses to about 46.2 µM), without a hit: top-dose activity change, negative = growth inhibition, hits mostly inhibitors; 420,000 tested, 12% active; also: potency is read from the fitted curve at half-maximal effect; nearly all actives have a fitted effect of over 55% in size
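Chicken DT40 Tdp1-/- cells complemented with human TDP1, 400 cells/well, exposed to compounds plus 20 nM camptothecin for at least 48 h at 37 C; viability read as ATP content by CellTiter-Glo luminescence.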
Starred values were filed as active, the others as inactive; u = inconclusive; x = no result given; [ ] = another dose, or the depositor's remark. Unless noted, calls follow the shape of the dose curve; as a rule, active = well fitted curve in the direction sought with a large enough effect; inconclusive = small, poorly fitted or top-dose-only effect, or another doubt; inactive = no such curve, though single readings can be large; an effect the other way counts as inactive or inconclusive. Unless noted, % is scaled to controls: 0 for no effect and ±100 for the full control effect.

SMILES | HT1080 IDH1KD tx | HT1080NT lethal | IL-1B inflam inh | DT40 TDP1 no CPT | TDP1 cell CPT
Cc1ccccc1Oc1ccc(-c2nc(N)nc(N)n2)cc1 | -12% | -23% | 32 | u | -26%
COc1ccc(CCNC(=O)c2cnn(-c3cccc(C)c3)c2C2CCN(C(=O)OC(C)(C)C)CC2)cc1OC | x | x | x | 15µM* | u
CCOc1ccc(N2C(=O)C(Cl)=C(Nc3ccccc3O)C2=O)cc1 | -27% | -18% | -9 | 13µM* | 21µM*
CCOc1ccc(C2NC(=O)C(C#N)=C(S)N2c2ccc(C)cc2)cc1OC (configuration not stated) | -14% | -7% | -59* | u | u
COC(=O)C(CCSC)Nc1ncnc2onc(-c3ccc(F)cc3)c12 (configuration not stated) | x | x | x | -22% | -6%
O=C(N/N=C/c1cc(Cl)cc(Cl)c1O)c1ccncc1 | 3.7µM* | u | 10 | 15µM* | 6.5µM*
CCS(=O)(=O)c1ccc(OC)c(N=Nc2ccc(O)c3ncccc23)c1 | 8.2µM* | u | 40 | u | u
COc1ccccc1NS(=O)(=O)c1cc(C(=O)NCCCN2CCCC2=O)ccc1C | 20% | 5% | 25 | 0% | -5%
CC(Oc1ccccc1F)C(=O)NNC(=O)c1cc2ccccc2o1 (configuration not stated) | -2% | 18% | 37 | 10% | 7%
COc1ccc2[nH]c(C(=O)N/N=C/c3ccc(O)cc3O)cc2c1 | 2.3µM* | u | 102 | 3.7µM* | 4.6µM*
COc1ccc(C2/C=C\CN(C(=O)Nc3ccccc3)CC(=O)N2Cc2ccc(F)cc2)cc1 (configuration not stated) | -2% | -1% | 2 | u | u
O=S(=O)(NCCc1csc2nc(-c3ccccc3)nn12)c1ccc(Cl)s1 | x | x | x | u | -22%
CC(C)CC(N)c1csc(Nc2cc(Oc3ccccc3)ncn2)n1 (configuration not stated) | -24% | 21µM* | 0 | 21µM* | 23µM*
Cc1ccc(N(CC(=O)Nc2ccccc2-c2ccccc2)S(=O)(=O)c2ccccc2)c(C)c1 | -12% | -6% | 18 | u | u
COCCOC(=O)C1=C(C)NC(SCC(=O)NC(C)(C)C)=C(C#N)C1c1ccco1 (configuration not stated) | -3% | -1% | -3 | 23µM* | 26µM*
CC1CCCC(C)N1C(=O)CSc1ncccn1 (configuration not stated) | 9% | 11% | 32 | 9% | 5%
CC(OC(=O)c1cccc(S(=O)(=O)N2CCCC2)c1)C(=O)NC1CCCCC1C (configuration not stated) | -15% | -3% | 32 | 7% | 8%
CCN1CCN(CCCN(Cc2ccco2)C(=S)Nc2ccc(Cl)c(C)c2)CC1 | -17% | -23% | -13 | u | -15%
CC(C)(C)OC(=O)NC1CCN(S(=O)(=O)c2ccc3c(c2)OCCO3)CC1 | 4% | 5% | 24 | u | u
Oc1c(/C=N/Nc2cccc3cccnc23)ccc2ccccc12 | 9% | 7% | -14 | u | u
O=C(COC(=O)c1ccc(Sc2ccccc2)c([N+](=O)[O-])c1)NC1CCS(=O)(=O)C1 (configuration not stated) | -1% | 3% | 25 | -10% | 2%
CC(CN1c2ccccc2Sc2ccccc21)N(C)C (configuration not stated) | 0% | 1% | u | u | u
COc1cc(OC)cc(-c2cc3ccc(OC)cc3cn2)c1 | u | u | -4 | 13µM* | 16µM*
CCc1nc2ccc(C(=O)NCc3cccs3)cn2c1N(CCC(C)C)CCN(C)C | u | u | -25 | u | u
CCN1CCN(Cc2c(O)ccc3oc(C)c(C(=O)Nc4cccc(Cl)c4C)c23)CC1 | x | x | x | 21µM* | 8.2µM*
SMILES | HT1080 IDH1KD tx | HT1080NT lethal | IL-1B inflam inh | DT40 TDP1 no CPT | TDP1 cell CPT
c1ccc2c(N3CCNCC3)nc(-c3ccoc3)nc2c1 | x | x | x | 1% | -5%
C=CCNC(=S)N/N=C/c1ccc(N(CC)Cc2ccccc2)cc1 | u | -15% | -6 | 18µM* | 21µM*
CCCCNc1c(-c2ccc(-c3ccc(C(C)=O)cc3)c(OC)c2)nc2cnccn12 | u | u | 0 | u | 10µM*
Cc1cc(C)n2nc(Sc3ncccc3[N+](=O)[O-])nc2n1 | -1% | -1% | 17 | u | u
NC(=O)CCC(NC(=S)Nc1ccccc1)C(=O)O (configuration not stated) | 6% | 14% | 0 | 6% | -7%
Cc1nc(-c2ccc(Cl)cc2)sc1CCNC(=O)Cc1ccc(F)cc1 | x | x | x | 15µM* | 16µM*
CCOc1ccc(N(CC(=O)Nc2ccccc2OC)S(=O)(=O)c2ccccc2)cc1 | 1.6µM* | 2.1µM* | 50 | 1.2µM* | 1.2µM*
Cc1noc(C)c1COC(=O)/C=C/c1ccc(Cl)cc1 | 0% | 8% | 7 | 16µM* | u
COc1ccc(C(=O)NC(Cc2c[nH]c3ccccc23)C(=O)O)cc1 (configuration not stated) | 9% | 9% | 9 | 6% | -4%
CCOc1ccc2c(c1)C(NC(C)=O)C(=O)N2CCN1CCOCC1 (configuration not stated) | 20% | 18% | 8 | 15µM* | u
